Assay results reported in PubChem BioAssay (NCI).
Compounds without any hit were thinned out: in the full panel of roughly 83,000, 20% have a hit.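 Growth was measured after 48 h exposure to one concentration of compound in 96-well plates. Values under 10 count as active.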 Unmarked numbers belong to inactive results. The source made the active and inactive calls.

These molecules were tested on CCRF-CEM leukemia (assay: NCI-60 one-dose screen, 48 h (100 = growth as untreated, 0 = no growth, -100 = all killed)). Details: 10 µM unless noted.
Work on `CCOC(=O)CCC(NC(=O)C(Cc1ccc(N(CCCl)CCCl)cc1)NC=O)C(=O)OCC` (stereo not drawn) yielded a growth of 17.6%. `COC(=O)[C@@H](C)C[C@H](Cc1ccccc1)NC(=O)c1nc([C@@H](C[C@H](C(C)C)N(C)C(=O)[C@@H](NC(=O)[C@H]2CCCCN2C)C(C)C)OC(C)=O)sc1C(C)C` was tested, and the growth was 7.31% (active). With `CCCC(C)C1(CC)C(=O)NC(=O)N(C)C1=O` (stereo not drawn) the growth was 93.9%. `C=CCCCCCCCCC(=O)[O-].C=CCCCCCCCCC(=O)[O-].[Zn+2]` was tested, and the growth was 104%. With `COc1ccc(C(O)(C(=O)O)c2ccc(OC)cc2)cc1` the growth was 79.8%. Work on `Nc1c(F)cc(-c2nc3cc(F)ccc3[se]2)cc1F` yielded a growth of 88.7%. Molecule `CC(=O)O[C@@H]1CC[C@]2(C)[C@H]3CC[C@]4(C)C(=O)CC[C@H]4[C@@H]3C[C@@H]3SC(N)=N[C@@]32C1` has a growth of 44.2%. In the case of `N#CC1(C#N)C(c2ccc(N(CCCl)CCCl)cc2)OC23CCCCC2C1(C#N)C(=N)O3` (stereo not drawn), the growth was 77%. With `CCCCNC(c1ccc(Cl)cc1)C(O)c1ccc(Cl)cc1` (stereo not drawn) the growth was 29.7%. For `CCOC(=O)[C@@H](C)C[C@H](Cc1ccccc1)NC(=O)c1csc([C@@H](C[C@H](C(C)C)N(C)C(=O)[C@H](CC)NC(=O)[C@H]2CCCCN2C)OC(C)=O)n1`, the growth was 3.51% (active). With `C[Se]C(=O)c1ccccc1OC(C)=O` the growth was 63.3%. For `ClC1=C(Cl)C(Cl)(C2(Cl)C(Cl)=C(Cl)C(Cl)=C2Cl)C(Cl)=C1Cl`, the growth was -57.6% (active). `CN[C@@]1(c2ccccc2Cl)CCCC[C@@H]1NCC1CCCO1` (stereo partly drawn) gave a growth of 99.8%.
